Test results as given in PubChem BioAssay (NCI).
This is part of a sample that, as a whole, favours compounds with a hit. Of some 83,000 tested, about 20% had one in any assay.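 Assay: single dose, 48 h. Readout: percent growth (0 = no net growth; negative = cell death). Active: <10.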 A number with no mark means an inactive call. Active and inactive are the calls of the source.

Assays:
Assay in all cases: NCI-60 one-dose screen, 48 h (100 = growth as untreated, 0 = no growth, -100 = all killed)
Settings in all cases: 10 µM unless noted
[1] = system: T-47D breast
[2] = system: BT-549 breast
[3] = system: MDA-MB-435 melanoma
[4] = system: SW-620 colon
[5] = system: MCF7 breast
[6] = system: HCT-116 colon
[7] = system: HCC-2998 colon
[8] = system: KM12 colon

Row | Compound | growth [1] | growth [2] | growth [3] | growth [4] | growth [5] | growth [6] | growth [7] | growth [8]
1 | Cc1ccc(-c2nn(C)c(=O)c3noc(-c4ccc(C)cc4)c23)cc1 | 24.2% | 30.8% | -5.41% (active) | 21.1% | 30% | 37.5% | 70.8% | 35.9%
2 | C/C(=N/NC(N)=S)c1sc(Nc2cccc(Cl)c2)nc1C | 30.9% | 84.1% | 84.5% | 81.8% | 76.1% | 74.4% | 107% | 87.8%
3 | Cc1nn(-c2ccccc2)c2c1N=c1s/c(=C\c3ccc(C(F)(F)F)cc3)c(=O)n1CN2 | 54% | 72.2% | 61.4% | 75.7% | 56.9% | 27.8% | 74.2% | 97.2%
4 | CSc1ccc2c(c1)c(CCN)c(C)n2Cc1ccc(Cl)c(Cl)c1 | -73.7% (active) | -79.6% (active) | -91.4% (active) | -63.8% (active) | -68.9% (active) | -92.3% (active) | -88.4% (active) | -90.2% (active)
5 | COC(=O)[C@H](C)NC(=O)NC(=O)NC(=O)CI | 44.6% | 84.3% | 63% | -33.4% (active) | 17.7% | 98.6% | 94.6% | 98.5%
6 | Cc1nc2ccccc2c(/C=C/c2ccc(Cl)cc2)c1C(=O)/C=C/c1cccs1 | 50.1% | 90.9% | 89.3% | 72.4% | 41.9% | 33.9% | 73.5% | 81.5%
7 | N#C/C(=C\c1ccc(F)cc1)n1nc2cccc(F)c2n1 | 33% | 60.8% | -55.4% (active) | 18.9% | 14.1% | 20.8% | 93.8% | 16.4%
8 | CCc1ccc(Oc2c(-c3ccc(OCc4ccc(Cl)cc4)cc3O)nn(C)c2C(F)(F)F)cc1 | -8.15% (active) | -12% (active) | 1.36% (active) | 7.28% (active) | 6.53% (active) | -62.4% (active) | 12.8% | -5.25% (active)
9 | COc1ccc(OC)c(/C=C2\Oc3cc(OCCN4CCC(Cc5ccccc5)CC4)ccc3C2=O)c1 | 63.1% | 89.8% | 87.3% | 74.5% | 77.3% | 73% | 19.7% | 92.9%
10 | CNCCCNc1nc2ccccc2c2c(=O)c3cc(F)ccc3sc12 | 22.4% | 86.7% | -85.3% (active) | -71.4% (active) | -44.8% (active) | -67% (active) | -88.3% (active) | -44.4% (active)
11 | O=C(N/N=C/[C@H](O)[C@H](O)[C@H](O)CO)c1ccc(NC(=O)c2cccnc2)cc1 | 99.2% | 102% | 103% | 103% | 92% | 105% | 110% | 103%
12 | COc1cc2cc(Oc3ccc(NC(=O)Nc4ccc(Cl)c(C(F)(F)F)c4)cc3)c(C)nc2cc1OCCN1CCOCC1 | 22.6% | 48.6% | 15.5% | 15.1% | 4.87% (active) | 10.3% | 36.9% | 14.9%
13 | O=[N+]([O-])c1ccc(Cl)c(-c2cc(CCCCO)on2)c1 | 88.8% | 99.7% | 103% | 104% | 100% | 105% | 108% | 104%
14 | O=[N+]([O-])c1ccc(Oc2nc(Nc3ccc(O[C@H]4CO[C@H]5[C@@H]4OC[C@@H]5O)c(Cl)c3)ncc2F)c(Cl)c1 | 11.9% | 31.8% | 10.9% | 35.7% | 21.2% | 25% | 69.3% | 11.2%
15 | COc1cc(Nc2nc(NCCN)nc3cc[nH]c(=O)c23)cc(OC)c1 | 122% | 66.7% | 69.6% | 64.2% | 77.2% | 46.6% | 79.3% | 76%
